Screens deposited in PubChem by National Center for Advancing Translational Sciences (NCATS).
Prx2 Sm inh: Schistosoma mansoni Prx2 inhibition | S. mansoni Prx2 activity coupled to TGR/GSH (TGR is thioredoxin glutathione reductase), NADPH fluorescence loss, qHTS | Potency, µM | 65,000 compounds, 0.07% hits | AID 448
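Coupled assay in which S. mansoni TGR passes NADPH reducing equivalents via glutathione to Prx2, which reduces H2O2. Compounds were preincubated 15 min at room temperature with 25 nM TGR/50 nM Prx2 mix. Kinetic NADPH fluorescence loss (ex 365/em 450 nm) was monitored.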
AmpC inh no det: inhibitors of E. coli AmpC beta-lactamase without detergent; AmpC nitrocefin hydrolysis, absorbance 480 nm, no detergent; Potency, µM (highest dose often 28.7 µM), without a hit: top-dose activity change, negative = inhibition; 71,000 compounds, 1.8% hits; note: % of control where 0% means no effect
Target sequence (P00811 whole entry, looked up): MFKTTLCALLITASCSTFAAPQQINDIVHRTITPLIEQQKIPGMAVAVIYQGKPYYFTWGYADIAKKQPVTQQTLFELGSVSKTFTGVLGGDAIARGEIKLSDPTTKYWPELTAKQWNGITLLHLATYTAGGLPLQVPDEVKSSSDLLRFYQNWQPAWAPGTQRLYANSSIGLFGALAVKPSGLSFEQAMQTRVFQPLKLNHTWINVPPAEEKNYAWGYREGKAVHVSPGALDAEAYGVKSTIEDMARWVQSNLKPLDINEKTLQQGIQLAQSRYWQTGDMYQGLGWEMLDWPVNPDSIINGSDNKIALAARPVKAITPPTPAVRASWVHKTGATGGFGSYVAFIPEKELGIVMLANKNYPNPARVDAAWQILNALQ
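Enzyme, pH 7.0 phosphate. Compound titrations were pre-incubated with AmpC for 15 min at room temperature before nitrocefin (stock 800 uM) addition; product formation was recorded at 480 nm every 20 s for 4 min.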
AmpC inh det: AmpC beta-lactamase inhibition, detergent assay | P00811 | purified AmpC, nitrocefin hydrolysis with detergent | Potency, µM (titrated, usually from 28.7 µM), for the others: at the top dose activity change, negative = inhibition | 71,000 compounds, 0.09% hits | AID 584; active = well fitted curve in the direction sought with a large enough effect; inconclusive = small, poorly fitted or top-dose-only effect; note: % is set by controls: 0 for no effect and ±100 for the full control effect
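E. coli AmpC (5.3 nM) in 20 mM phosphate pH 7.0 with 0.01% Triton X-100, preincubated 15 min RT with compound; nitrocefin (2 uL of 800 uM stock) hydrolysis followed by 480 nm absorbance every 20 s over 4 min.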
Anthrax LT inh: blocks cellular internalization of anthrax lethal toxin. Cells, anthrax lethal toxin internalization, FRET ratio (460/530). Potency, µM (top dose mostly 40 µM), for inactives: top-dose activity change, negative = inhibition, usual class: inhibitors. 70,000 compounds, 0.67% hits. AID 912; note: % is set by controls: 0 for no effect and ±100 for the full control effect; nearly all actives have a fitted effect of over 50% in size
* hit, by the source's call; ? = inconclusive; . = no result shown; [ ] = another dose, or the depositor's remark. The list is not random: actives were taken first. Their share in the collection is about 2.4%. Unless noted, calls come from the whole dose curve. Potency is the fitted concentration of half-maximal effect.

SMILES | Prx2 Sm inh | AmpC inh no det | AmpC inh det | Anthrax LT inh
CO[C@@H]1COC(=O)[C@H](C)NC(=O)C/C=C\[C@@H](C)[C@@H](NS(=O)(=O)c2ccc(C)cc2)COC(=O)C/C=C\[C@@H]1C | . | . | . | 3%[1.6 µM]
O=C(c1ccncc1)N1CCC[C@@]2(CCN(c3ccncc3)C2)C1 | >57 | 4% | 0% | ?
COc1nc(-c2ccccc2)cc(-c2ccc(OC)c(OC)c2)n1 | . | 120% | -6% | 13µM*
O=C1Nc2ccccc2C(O)(C(=O)NCc2ccco2)N1c1ccc(Cl)c(Cl)c1 (centres undefined) | >57 | -6% | -3% | 7.9µM*
COc1ccc(C)cc1NC(=O)c1nnn(Cc2cccc(F)c2)c1N | . | 3.2µM*[single pt active] | 15% | -6%
CCC(=O)N1CCc2cc(S(=O)(=O)NC(Cc3ccccc3)C(=O)NC3CCCC3)ccc21 (centres undefined) | >57 | 18% | -3% | 5%
CC(=O)OC1c2ccccc2C(=O)N1c1ccccc1C (centres undefined) | >57 | 4µM*[single pt active] | 15% | -9%
CCOC(=O)c1c(NC(=O)c2cc(C3CC3)on2)sc(C(C)=O)c1C | >57 | -20% | 5% | 1%
O=C(NCCC1=CCCCC1)C1CCN(S(=O)(=O)c2cccc3nonc23)CC1 | >57 | 20µM*[single pt active] | 10% | 0%
CCN(CC)[C@@H](C)C(=O)N1c2ccccc2Sc2ccccc21 | >57 | 23% | -2% | ?
Cc1cc(C(=O)CN2CC(C)OC(C)C2)c(C)n1-c1ccccc1 (centres undefined) | >57 | 4µM*[single pt active] | 13% | 7%
NC(=O)SCC(=O)Nc1cccc(Cl)c1 | . | 7.9µM* | 8% | 8%
COc1cc2c(cc1O)CC[C@@H]1[C@@H]2CC[C@@]2(C)[C@H](O)CC[C@H]12 | >57 | 13% | -1% | -11%
C=C1CC[C@@H](O)C/C1=C/C=C1\CCC[C@]2(C)[C@@H]1CC[C@H]2[C@@H](C)/C=C\[C@@H](C)C(C)C | >57 | 153% | -18% | ?
CC(C)[C@@]1(NC(=O)[C@H]2C[C@H]3c4cccc5[nH]cc(c45)C[C@@H]3N(C)C2)O[C@]2(O)[C@H]3CCCN3C(=O)[C@H](Cc3ccccc3)N2C1=O | >57 | 128% | 1% | ?
Cn1cccc1C(=O)NC(=O)COC(=O)c1ccccc1Sc1ccccc1C#N | >57 | 4µM* | 0% | ?
O=C(c1ccc(CS(=O)(=O)c2ccc(Br)cc2)o1)N1CCCC1 | >57 | 4µM*[single pt active] | 15% | -4%
CC(C)c1ccc(C2CC(=O)N3CN(C)CSC3=C2C#N)cc1 (centres undefined) | >57 | 4µM*[single pt active] | 11% | -8%
CC(=O)c1cccc(NC(=O)CC2Oc3ccc(C)cc3NC2=O)c1 (centres undefined) | >57 | 4µM*[single pt active] | 8% | -5%
O=C(C1=C(O)C(=O)N(Cc2ccccc2)C1c1ccncc1)c1ccco1 (centres undefined) | >57 | 0% | -2% | 1%
NC[C@@H]1O[C@@H](O[C@H]2[C@@H](O)[C@H](O[C@@H]3[C@H](O)[C@H](N)C[C@H](N)[C@H]3O[C@@H]3O[C@@H](CO)[C@H](O)[C@H](O)[C@@H]3N)O[C@H]2CO)[C@H](N)[C@H](O)[C@@H]1O | >57 | 2% | 0% | -5%
CCN1C[C@@]2(COC)[C@H](O)C[C@H](OC)[C@@]34[C@@H]5C[C@@]6(O)[C@H](OC(=O)c7ccccc7)[C@H]5[C@@](OC(C)=O)([C@H]([C@@H](OC)[C@H]23)[C@H]14)[C@H](O)[C@@H]6OC | >57 | 7% | -1% | ?
CCc1cc2c(=O)n(Cc3ccco3)c(SCc3c(C)noc3C)nc2s1 | >57 | 29% | 7% | 10µM*
C=CCN1CCc2c(cc(O)c(O)c2Cl)[C@H](c2ccccc2)C1 | >57 | -15% | -1% | 16%
CN(C)c1ccc(N(C)C)cc1 | . | 0% | 6% | 3%
SMILES | Prx2 Sm inh | AmpC inh no det | AmpC inh det | Anthrax LT inh
Cn1c(C(=O)N2CCN(C3CCCCC3)CC2)cc2c(=O)n(C)c3ccccc3c21 | >57 | 4µM*[single pt active] | 13% | -6%
CCN(CC)CCO[C@H]1CC[C@@]2(C)C(=CC[C@@H]3[C@H]2CC[C@]2(C)C(=O)CC[C@H]32)C1 | >57 | 44% | -2% | 25µM*
CC(=O)OCC1OC(C#CCCc2ccccc2)C=CC1OC(C)=O (centres undefined) | . | . | . | -4%[8 µM]
O=C(NCCCN1CCOCC1)c1ccc(CS(=O)(=O)c2ccc(Br)cc2)o1 | >57 | 4µM*[single pt active] | 10% | -11%
CCN(CC)CCCNC(=O)CC1Oc2ccc(C)cc2NC1=O (centres undefined) | >57 | 4µM*[single pt active] | 13% | 5%
O=C(Cn1cnc2sc(-c3ccccc3)cc2c1=O)NCc1ccco1 | >57 | 5µM* | 18% | -26%
C=C(CO)[C@H]1Cc2c(ccc3c(=O)c4c(oc23)COc2cc(OC)c(OC)cc2-4)O1 | >57 | 99% | 3% | -15%
COc1ccc(N2C(=O)CC(Sc3ncn[nH]3)C2=O)c(OC)c1 (centres undefined) | . | 79% | -1% | 13µM*
COc1ccc2[nH]cc(CCNc3ncnc4ccc(-c5ccccc5OC)cc34)c2c1 | >57 | 10% | 9% | 10µM*
C[N+]1(C)CCC[C@H]1C(=O)[O-] | >57 | -13%[12.8 µM] | -2%[12.8 µM] | 0%[3.58 µM]
C=C[C@@H]1CN2CC[C@H]1C[C@H]2[C@@H](O)c1ccnc2ccccc12 | >57 | -2% | 1% | ?
COc1ccc(NC(=O)CN(C)S(=O)(=O)c2cccc3cccnc23)cc1 | >57 | -4% | 13% | 7%
O=C(O)C1=CC(=C(c2ccc(O)c(C(=O)O)c2)c2ccc(O)c(C(=O)O)c2)C=CC1=O | >57 | 7.9µM* | 10µM* | ?
CCOC(=O)CCN1C(=O)[C@H]2[C@H]3[C@H](O)[C@H](O)C/C(=N/NC(=O)OCC)[C@@H]3CC[C@@H]2C1=O | . | . | . | -12%[8 µM]
COc1ccc(CNC(=O)Cn2nc(C(F)(F)F)c3c2CCC3)cc1 | >57 | 7% | -2% | -5%
CC(C)C[C@H](NC(=O)[C@@H](NC(=O)N[C@@H](Cc1ccccc1)C(=O)O)[C@H]1CCN=C(N)N1)C(=O)N[C@H](C=O)Cc1ccccc1 | >57 | 69% | 0% | ?
CCOc1ccc(-n2c(CC)nc3ccccc3c2=O)cc1 | >57 | 3.2µM*[single pt active] | 12% | -17%
CC(C)OCCCNC(=O)c1cc2c(=O)n(C)c3ccccc3c2n1C | >57 | 29% | 14% | 5%
O=C(O)C(O)(c1ccc(-c2ccccc2)cc1)c1ccc(-c2ccccc2)cc1 | >57 | -1%[5.75 µM] | -9%[5.75 µM] | ?
CCCCCNCCCCC | . | 1% | 9% | -1%
Cc1noc(C)c1S(=O)(=O)N1CCCC(C(=O)Nc2ccc(Cl)cn2)C1 (centres undefined) | >57 | 11% | -4% | -2%
CC(C)[C@@H](Br)C(=O)NCC(=O)O | . | -3%[5.75 µM] | -3%[5.75 µM] | 8%[8 µM]
O=C(NC1CCCCCC1)C1CCN(S(=O)(=O)c2cccc3cccnc23)CC1 | >57 | 23% | 30% | -15%
COc1ccc2c(c1)[C@]13CCCC[C@@H]1[C@H](C2)NCC3 | >57 | 1% | -1% | 23%
